Compound activity from PubChem BioAssay.
Most compounds without a hit are left out; they make up all but 11% or so of the library.
AmpC no deterg = qHTS Inhibitors of AmpC Beta-Lactamase (assay without detergent); AmpC nitrocefin hydrolysis, absorbance 480 nm, 0.0001% Triton; Potency, µM (series often up to 57.1 µM), inactives show at the highest dose activity change, negative = inhibition, most hits filed as inhibitors; 0.52% of 330,000 active;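 also: plate controls were no compound for no effect and no enzyme for full effect; nearly all actives have a fitted effect of over 20% in size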
Target sequence (P00811 whole entry, looked up): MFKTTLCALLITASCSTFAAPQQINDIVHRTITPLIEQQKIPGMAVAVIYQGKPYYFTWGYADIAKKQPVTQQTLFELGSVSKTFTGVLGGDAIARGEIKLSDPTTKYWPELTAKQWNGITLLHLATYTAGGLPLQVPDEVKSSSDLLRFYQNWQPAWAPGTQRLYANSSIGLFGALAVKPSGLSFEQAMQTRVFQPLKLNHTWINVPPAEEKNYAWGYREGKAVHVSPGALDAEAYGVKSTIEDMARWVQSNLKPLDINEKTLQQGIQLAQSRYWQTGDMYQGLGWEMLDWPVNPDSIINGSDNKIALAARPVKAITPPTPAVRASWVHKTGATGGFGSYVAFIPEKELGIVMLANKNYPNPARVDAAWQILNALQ
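20 mM phosphate pH 7.0 + 0.01% (detergent screen) or 0.0001% Triton X-100; 5.3 nM AmpC reagent; cpd preinc 15 min RT; nitrocefin (800 uM stock) to start; A480 q20 s × 4 min; Activity was normalised to no-enzyme and no-compound control wells.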
Pf growth 48h = Primary qHTS for delayed death inhibitors of the malarial parasite plastid, 48 hour incubation | P. falciparum luciferase growth in erythrocytes, 48 h | Potency, µM (series often up to 28.7 µM), for inactives: at the top dose activity change, negative = inhibition, usual class: inhibitors | 5.9% of 310,000 active
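Erythrocytes infected with P. falciparum carrying an integrated firefly luciferase reporter (2% hematocrit, 0.1% parasitemia final) were exposed to compounds in RPMI 1640 with 0.5% Albumax at 37 C, 5% CO2. Growth inhibition was scored as reduced luminescence.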
Pf growth 96h = Primary qHTS for delayed death inhibitors of the malarial parasite plastid, 96 hour incubation. P. falciparum luciferase reporter growth, 96 h. Potency, µM (series often up to 28.7 µM), for inactives: top-dose activity change, negative = inhibition, actives largely listed as inhibitors. 6.9% of 320,000 active. AID 504834, 2011
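Readout is luminescence from an integrated firefly luciferase in P. falciparum. Red cells, 2% hematocrit and 0.05% parasitemia final, were cultured with compound through two parasite generations (96 hours) at 37 C, 5% CO2.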
AMA1 RON2 block = qHTS for Inhibitors of AMA1-RON; Towards Development of Antimalarial Drug Lead: Primary Screen; 0.2% of 360,000 active; Plasmodium falciparum AMA1 (3D7) - RON2 peptide interaction; AID 720542, 2013; Potency, µM (doses to about 58.2 µM), for inactives: top-dose activity change, negative = inhibition, actives largely listed as inhibitors; AlphaScreen AMA1-biotinylated RON2 peptide binding;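 also: 0% = vehicle wells and -100% = peptide control; nearly all actives have a fitted effect of over 45% in size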
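AMA1 (3D7) with his tag at 25 nM final met compounds first, then biotinylated RON2 peptide at 25 nM; detection used donor plus acceptor beads, 10 µg/mL apiece, read by AlphaScreen after 30 min at room temperature.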
HCV inhibitor = qHTS Assay for Inhibitors of Hepatitis C Virus (HCV) | Huh7.5.1 HCVcc-Cre infection, luciferase reporter, 44 h | Potency, µM (highest dose often 41.8 µM), for inactives: at the highest dose activity change, negative = inhibition, hits mostly inhibitors | 3.4% of 340,000 active | AID 651820, 2012
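Cells seeded at 1,000/well and cultured 4 h, then compounds added followed by HCVcc-Cre virus (~0.5 moi). After 44 h further culture, luciferase substrate was added, plates held 15 min at room temperature, and luminescence read for 15 sec.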
AmpC inh detg = qHTS Inhibitors of AmpC Beta-Lactamase (assay with detergent) | P00811 | Potency, µM (doses to about 114 µM), for inactives: top-dose activity change, negative = inhibition, hits mostly inhibitors | 0.041% of 370,000 active | AID 485294, 2010 | AmpC hydrolysis of nitrocefin, absorbance 480 nm, 0.01% Triton;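 also: 0% = no-compound wells and -100% = no-enzyme wells; nearly all actives have a fitted effect of over 25% in size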
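20 mM phosphate pH 7.0 + 0.01% (detergent screen) or 0.0001% Triton X-100; 5.3 nM AmpC reagent; cpd preinc 15 min RT; nitrocefin (800 uM stock) to start; A480 q20 s × 4 min; Activity was normalised to no-enzyme and no-compound control wells.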
Active calls of the source: *; ? = inconclusive; . = no result shown; [ ] = remark or other dose. Calls follow the shape of the dose curve; as a rule, active = well fitted curve in the direction sought with a large enough effect; inconclusive = small, poorly fitted or top-dose-only effect, or another doubt; inactive = no such curve, though single readings can be large; an effect the other way counts as inactive or inconclusive. Unless noted, % is scaled to controls: 0 for no effect and ±100 for the full control effect; potency is read from the fitted curve at half-maximal effect.

SMILES | AmpC no deterg | Pf growth 48h | Pf growth 96h | AMA1 RON2 block | HCV inhibitor | AmpC inh detg
COc1ccccc1NC(=O)C1=C(C)Nc2nc(SCc3ccccc3)nn2C1c1ccccn1 (configuration not stated) | . | . | . | . | . | -6%
COc1ccc(C2=NOC(C(=O)NCc3ccccc3)C2)cc1 (configuration not stated) | -3% | ? | 7.4µM* | 16% | 15% | -13%
CC(C)NC(=O)c1ccccc1NC(=O)C(C)Oc1ccccc1 (configuration not stated) | -7% | 0% | 32% | -24% | -1% | 1%
NS(=O)(=O)c1ccc(CNC(=O)C2CCCCC2)cc1 | -5% | 9% | . | -6% | 1% | 2%
COc1ccc2c(CNCc3ccccc3OC)c(C(=O)O)n(Cc3ccc(F)cc3Cl)c2c1 | . | . | . | . | . | 15%
S=C(NCc1ccncc1)Nc1ccccc1 | 2%[2.29 µM] | -12% | 16% | 43% | 0% | -7%
COc1ccc(C(=O)N/C(=C\c2ccc(-c3cccc([N+](=O)[O-])c3)o2)C(=O)NCCCN2CCOCC2)cc1 | . | . | . | 3% | . | .
O=C(c1cc(C2CC2)nn1-c1ccccc1)N1CCN(Cc2ccc(Cl)cc2)CC1 | 153% | ? | ? | -2% | 7.1µM* | 5%
COC(=O)C1=C(C)N(C)C(C)=C(C(=O)OC)C1c1ccncc1 | -2% | -10% | 0% | 2% | -2% | ?
CSc1ccc(CCNC(=O)C2CCN(c3nc4ccccc4nc3C(F)(F)F)CC2)cc1 | . | . | . | . | . | -3%
C[n+]1c(/C=C/c2ccc(O)cc2)ccc2ccccc21 | -19% | ? | 2.3µM* | -20% | ? | 1%
COc1ccc(CC2(CO)CCN(C(C)Cc3ccc(Cl)cc3)CC2)cc1 (configuration not stated) | 63% | 12µM* | 8% | -2% | ? | 0%
Cc1ccc(C(=O)O)cc1[N+](=O)[O-] | -3% | 18% | 16% | 0% | 11% | 3%
CCOc1ccccc1NC(=O)C1CCCN1S(=O)(=O)c1ccccc1C(F)(F)F (configuration not stated) | 26% | 8.3µM* | ? | 0% | ? | -25%
Cc1cccc(C(=O)OCc2cc(=O)n3nc(C4CC4)sc3n2)c1 | . | . | . | . | . | 8%
CCn1cc(C(=O)O)c(=O)c2cc(Br)ccc21 | -12% | 2.6µM* | . | 14% | 11% | 1%
CN(c1ccc(Cl)cc1)c1cc(=O)n(C)c2ccccc12 | 34% | 5.9µM* | -11% | 5% | 10µM* | ?
COc1ccc(O)c(C(=O)c2coc(=N)c(C(=O)Nc3ccc(SC(F)F)cc3)c2)c1 | 14µM* | ? | 2.3µM* | -23% | ? | 5%
COc1ccc(Cl)cc1NC(=O)CN(C)S(=O)(=O)c1cccs1 | -14% | 3% | -23% | -2% | ? | -3%
Cc1ccc(C(c2nnnn2C(C)(C)C)N(Cc2ccco2)Cc2cccs2)cc1 (configuration not stated) | -10% | 13µM* | . | -11% | ? | -1%
CCOc1ccc(N(C)S(=O)(=O)c2ccc3[nH]cc(C(=O)NCCOC)c(=O)c3c2)cc1 | 186% | ? | 79% | 6% | -27% | 4%
CC(C)(C)OC(=O)N/N=C\c1ccc(OC(=O)c2cccs2)cc1 | -35% | 3% | 12µM* | -26% | 19% | -6%
CCOC(=O)c1cnc(-n2nc(C)cc2C)nc1Nc1ccc(N(C)C)cc1 | -17% | 5.2µM* | 3.3µM* | ? | ? | -15%
O=C(c1ccco1)N(Cc1ccc2c(c1)OCO2)Cc1cc2cc3c(cc2[nH]c1=O)OCO3 | -42% | 45% | 12µM* | 0% | -11% | -9%
